The source of these data is PubChem BioAssay (NCATS).

Records with an inconclusive call do not appear. Active and inactive are the calls of the source. Calls follow the shape of the dose curve; as a rule, active = well fitted inhibition curve with a large enough effect; inconclusive = small, poorly fitted or top-dose-only effect; inactive = flat fitted curve, though single readings scatter.

Common to all, as to experiment: qHTS profiling for inhibitors of Plasmodium falciparum proliferation (AID 504749); also: nearly all actives have a fitted effect of over 60% in size
Common to all, as to conditions: P. falciparum in erythrocytes, SYBR Green DNA, 72 h; series mostly up to 28.7 µM
(In general: In qHTS, concentration-response curves come from the screen itself.)

The test system of one assay is PC26. In short, it runs like this:
(§1)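 Parasite proliferation within erythrocytes, 72 h exposure. Endpoint: SYBR Green I fluorescence after overnight lysis at room temperature. Controls: 0.29 uM artemisinin, DMSO.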

A further assay has as its system PAD. A digest of the protocol:
as §1

The subject of another assay is PC15. A digest of the protocol:
as §1

In the next assay the test system is PC49. In short, it runs like this:
as §1

The subject of a further assay is N140. In short, it runs like this: as §1
The subject of a further assay is P94_40. In short, it runs like this:
as §1

In a further assay the test system is TAB109. A digest of the protocol: as §1
In a further assay the test system is TAB113. In short, it runs like this: as §1
For a further assay, the system named is SC27B. In short, it runs like this: as §1
Another assay deals with P93_24. In short, it runs like this:
as §1
Potency is read from the fitted curve at half-maximal effect.

Take `Nc1ccc(S(=O)(=O)Nc2ccc(Cl)nn2)cc1`: the Potency entry in the assay with PC26 is “inactive”.
Regarding `CN(C)CCCN1c2ccccc2Sc2ccc(Cl)cc21`, the Potency was 10 µM (active) in the assay with PAD, 10 µM (active) in the assay with PC15, 6.75 µM (active) in the assay on PC26 and 7.08 µM (active) in the assay on PC49.
With `CC(CN1c2ccccc2Sc2ccccc21)N(C)C` (stereo not drawn), the Potency with N140 is 4.47 µM (active). In addition, the Potency entry in the assay on P94_40, in the assay with PAD, in the assay with PC15, in the assay with PC26, with PC49 and in the assay with TAB109 was “inactive” throughout. In the assay with TAB113, the Potency result is “inactive”.
For `CN(C)CCN(Cc1ccccc1)c1ccccn1`, the Potency entry in the assay with P94_40, with PAD, with PC15, in the assay with PC49, with SC27B and in the assay on TAB113 was “inactive” each time.
Consider `CCCCN(CCCC)CC(O)c1cc(Cl)cc2c1-c1ccc(Cl)cc1/C2=C/c1ccc(Cl)cc1` (stereo not drawn), for which the Potency in the assay on N140 is 0.0045 µM (active); with P93_24, 0.0126 µM (active); in the assay on P94_40 it was 0.005 µM (active); in the assay on PAD, 0.0056 µM (active); in the assay with PC15, 0.0112 µM (active); in the assay with SC27B it was 0.0112 µM (active). In addition, the Potency in the assay on TAB109 is 0.0126 µM (active); in the assay with TAB113, 0.0056 µM (active).
Take `COc1ccc2[nH]c(S(=O)Cc3ncc(C)c(OC)c3C)nc2n1` (stereo not drawn): the Potency in the assay with N140 is 6.31 µM (active); in the assay on P93_24, 7.94 µM (active); in the assay on P94_40, 8.91 µM (active); in the assay on PAD it was 4.47 µM (active); in the assay on PC49 it was 7.94 µM (active); with SC27B it was 8.91 µM (active). Also, the Potency with TAB109 and in the assay on TAB113 was 8.91 µM (active) each time.
`CNCCCC1c2ccccc2C=Cc2ccccc21`: the Potency entry in the assay with N140, in the assay with PAD, with PC49, with SC27B, in the assay with TAB109 and with TAB113 was “inactive” in each case.
Turning to `Cc1ccc2nc(N)[nH]c(=O)c2c1Sc1ccncc1`, the Potency was 3.98 µM (active) in the assay with N140, 14.1 µM (active) in the assay with P93_24, 12.6 µM (active) in the assay on P94_40 and 7.08 µM (active) with TAB109. The Potency entry in the assay with PC26 is “inactive”.
Turning to `NC(=O)N/N=C/c1ccc([N+](=O)[O-])o1`, the Potency in the assay with N140 was 11.2 µM (active); in the assay with P93_24 it was 8.91 µM (active); in the assay on SC27B, 12.6 µM (active); in the assay with TAB109, 12.6 µM (active).
In the case of `Nc1ncnc2c1ncn2[C@@H]1O[C@H](CO)[C@@H](O)[C@H]1O`, the Potency result in the assay with N140, with P94_40, with PAD, with PC15, with PC26 and with PC49 was “inactive” in each case. Besides, the Potency entry in the assay with SC27B, with TAB109 and with TAB113 was “inactive” throughout.
In the case of `c1ccc(CN(CC2=NCCN2)c2ccccc2)cc1`, the Potency in the assay with PC49 was 3.16 µM (active).
For the compound `COCCOC(=O)C1=C(C)NC(C)=C(C(=O)OC/C=C/c2ccccc2)C1c1cccc([N+](=O)[O-])c1` (stereo not drawn), the Potency was 8.91 µM (active) in the assay on N140, 11.2 µM (active) with P93_24, 8.91 µM (active) in the assay on PAD and 10 µM (active) in the assay on SC27B. Further, the Potency entry in the assay with PC49 is “inactive”.
`[Cl][In]([Cl])[Cl]`: in the assay with P93_24, the Potency was 10 µM (active).
On to `CCCn1cnc2c1c(=O)n(CCCCC(C)=O)c(=O)n2C`, for which the Potency entry in the assay with N140, with P94_40, in the assay with PAD, with PC15, in the assay with PC26 and in the assay with PC49 was “inactive” each time. Moreover, the Potency result in the assay with SC27B, in the assay on TAB109 and in the assay on TAB113 was “inactive” throughout.
Regarding `CC(=O)c1ccc2c(c1)N(CCCN(C)C)c1ccccc1S2`, the Potency result with N140, in the assay on P94_40, in the assay on PAD, in the assay with PC15, in the assay with PC26 and with PC49 was “inactive” throughout. The Potency entry in the assay on SC27B, in the assay on TAB109 and with TAB113 was “inactive” each time.
`OCCN1CCN(CCCN2c3ccccc3Sc3ccc(Cl)cc32)CC1`: the Potency with N140 was 3.55 µM (active); with P93_24, 2.24 µM (active); in the assay with PC15, 3.16 µM (active).
With `NCCNCCNCCN`, the Potency result in the assay with N140, in the assay with P93_24, with PAD, with PC15, in the assay on PC26 and in the assay with PC49 was “inactive” in each case. Also, the Potency result in the assay on SC27B, with TAB109 and in the assay on TAB113 was “inactive” throughout.
On to `CN1CCN(C2Cc3ccccc3Sc3ccc(Cl)cc32)CC1` (stereo not drawn), for which the Potency entry with N140, with P94_40 and in the assay on PC15 was “inactive” throughout.
As for `NC1CCN(c2cccc(Cl)n2)CC1`, the Potency entry with N140, in the assay with PAD, in the assay with PC15, in the assay on PC26, in the assay with PC49 and with SC27B was “inactive” in each case. In addition, the Potency result with TAB109 and in the assay with TAB113 was “inactive” in each case.
As to `Oc1ccc(C(O)CNCCCCCCNCC(O)c2ccc(O)c(O)c2)cc1O` (stereo not drawn), the Potency in the assay on P93_24 was 10 µM (active). In addition, the Potency result with PC49 was “inactive”.
For `CCOc1nc2cccc(C(=O)O)c2n1Cc1ccc(-c2ccccc2-c2nn[nH]n2)cc1`, the Potency entry in the assay with P93_24, in the assay on PAD, with PC15, in the assay on PC49 and in the assay on TAB109 was “inactive” throughout. Further, in the assay on SC27B, the Potency is 11.2 µM (active).
For `CCN(CC)CCNC(C(=O)OCCC(C)C)c1ccccc1` (stereo not drawn), the Potency in the assay with P93_24 was 8.91 µM (active). Besides, the Potency result with PAD and with SC27B was “inactive” in each case.
